The source made the active and inactive calls. Unless noted, no rule for the calls is given here.

The subject of assay [1] is XIP peptide (Xip251-270) binding. Kind of assay: XIP fragment 251-270 binding compounds – biochemical, small-molecule microarray, fluorescence 635/667 nm, 0.1 µg/mL protein, primary screen (AID 1182). Particulars: fluorescent protein binding, 635 nm, higher = more signal, called active from +8 up or from −8 down.
A further assay relates to XIP peptide (Xip251-270). Briefly: compounds binding XIP fragment 251-270 – biochemical, small-molecule microarray, fluorescence 635/667 nm, 0.5 µg/mL protein, primary screen (AID 1183). As to conditions: fluorescence 635 nm, higher = more signal.
Assay [2] in a line: blood-stage malaria parasite viability loss – strain 3D7, DAPI fluorescence, 100 nL, primary screen (AID 1184).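 Also: parasites grown inside human red blood cells in medium with human serum.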 As to conditions: P. falciparum 3D7 growth, 3 d, higher = more signal.
The target in assay [3] is Homeobox protein Hox-A13 (Mus musculus) (UniProt Q62424). Kind of assay: disruptors of Hoxa13 oligonucleotide interaction – biochemical, fluorescence polarization, labeled oligonucleotide, primary screen (AID 1185). Particulars: Hoxa13:DNA binding, 15 min, higher = more signal, called active from +8 up or from −8 down.
A short description of assay [4]: blockers of DNA damage checkpoint Chk1 activation – imaging, HeLa, hydroxyurea, phospho-Chk1 antibody, percent positive cells, primary screen (AID 1186). As to conditions: hydroxyurea-induced phospho-Chk1 immunofluorescence imaging, higher = more signal.
The nature of assay [5]: blockers of DNA damage checkpoint Chk1 activation – imaging, HeLa, hydroxyurea, phospho-Chk1 nuclear intensity, primary screen (AID 1187). As to conditions: hydroxyurea-induced phospho-Chk1 immunofluorescence imaging, higher = more signal.

Chain of Homeobox protein Hox-A13 (Mus musculus) (Q62424 whole entry, looked up): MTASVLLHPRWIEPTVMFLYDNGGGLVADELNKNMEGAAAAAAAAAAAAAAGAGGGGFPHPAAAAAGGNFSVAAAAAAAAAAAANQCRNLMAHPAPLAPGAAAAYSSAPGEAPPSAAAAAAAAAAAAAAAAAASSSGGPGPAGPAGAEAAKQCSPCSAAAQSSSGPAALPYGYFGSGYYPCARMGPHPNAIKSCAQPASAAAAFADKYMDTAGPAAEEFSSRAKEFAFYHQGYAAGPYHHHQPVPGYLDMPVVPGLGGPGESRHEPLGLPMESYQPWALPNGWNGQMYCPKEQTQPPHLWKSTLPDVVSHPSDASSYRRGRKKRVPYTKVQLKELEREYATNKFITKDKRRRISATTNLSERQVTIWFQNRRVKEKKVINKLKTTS

As for `O=C(NCCCCCNC(=O)/C(Cc1ccccc1)=N/O)OCc1ccccc1`, the composite z-score in assay [1] is -0.333 (inactive); with XIP peptide (Xip251-270) it was 0.132. Further, the z-score in assay [2] is -1.94; in assay [3] it was -4.08 (inactive); in assay [4] it was -0.466 (inactive); in assay [5] it was 0.238 (inactive).

For `O=c1n(-c2ccccc2)c(=O)n2n1CC(COc1ccccc1)=C([C@H](O)CCc1ccccc1)[C@@H]2CO`, the composite z-score in assay [1] was 0.0148 (inactive); in the assay on XIP peptide (Xip251-270), -0.407. Also, the z-score is -0.601 in assay [2], -7.77 (inactive) in assay [3], -0.268 (inactive) in assay [4] and 0.771 (inactive) in assay [5].

On to `Cc1ccc(S[C@]2(C(=O)O)CC(=O)N(Cc3cc(C(F)(F)F)cc(C(F)(F)F)c3)[C@@H]2c2ccc(CO)cc2)cc1`, for which the composite z-score in assay [1] was -0.287 (inactive); with XIP peptide (Xip251-270) it was -1.25. Moreover, the z-score in assay [2] was 0.777; in assay [3] it was -3.18 (inactive); in assay [4], 0.0261 (inactive); in assay [5], -0.641 (inactive).

Consider `COCC1=C2[C@@H](CCc3ccccc3)OB(O)C[C@@H]2[C@@H]2C(=O)C=CC(=O)[C@@H]2C1`, for which the composite z-score is 0.796 (inactive) in assay [1] and -0.154 in the assay with XIP peptide (Xip251-270). Moreover, the z-score in assay [2] is -1.28; in assay [3] it was -6.27 (inactive); in assay [4], 0.162 (inactive); in assay [5], 0.398 (inactive).

Regarding `CC(=O)NCCCC[C@@H]1NC(=O)[C@H]2C[C@@H](C(=O)NCCCC[N+](C)(C)C)[C@@H](c3cccc(OCCO)c3)N2C1=O`, the composite z-score is 2.02 (inactive) in assay [1] and 0.823 in the assay with XIP peptide (Xip251-270). The z-score in assay [2] is -0.207; in assay [3] it was -1.96 (inactive); in assay [4], 0.0751 (inactive); in assay [5], 0.341 (inactive).

As for `CC(C)C[C@@H]1NC(=O)[C@@H]2C[C@H](C(=O)NCCCCN(C)C)[C@H](c3cccc(OCCO)c3)N2C1=O`, the composite z-score is 0.36 (inactive) in assay [1] and 0.755 with XIP peptide (Xip251-270). Besides, the z-score was -0.192 in assay [2], -3.41 (inactive) in assay [3], -0.232 (inactive) in assay [4] and -0.455 (inactive) in assay [5].

Take `C[C@H]1NC(=O)[C@@]23C(=O)N[C@@H](Cc4ccccc4)C2[C@H](C)[C@@]2(C)O[C@H]2C3/C=C/C/C=C\CNC(=O)[C@H](Cc2ccccc2)NC1=O` (some centres not stated): the values for the composite z-score (in assay [1]; with XIP peptide (Xip251-270)) were 0.0017 (inactive) and 0.424, respectively. Also, the z-score in assay [2] is -1.4; in assay [3] it was -7.15 (inactive); in assay [4], 0.116 (inactive); in assay [5], 0.368 (inactive).

As for `OCCCC1=CC(c2ccc(CN3CCCC3)cc2)N(Cc2sc3ccccc3c2Cl)CC1` (configuration not stated), the composite z-score in assay [1] is 0.705 (inactive); in the assay with XIP peptide (Xip251-270), 0.797. Besides, the z-score in assay [2] was -3.1; in assay [3] it was -1.38 (inactive); in assay [4], -0.186 (inactive); in assay [5], -0.276 (inactive).

Turning to `Cc1cc(C)cc(N2C(=O)CSC2c2cccc([N+](=O)[O-])c2)c1` (configuration not stated), the composite z-score in assay [1] is 0.397 (inactive); in the assay on XIP peptide (Xip251-270) it was 0.521. Moreover, the z-score is -0.0855 in assay [2], 0.0457 (inactive) in assay [3], -0.251 (inactive) in assay [4] and -0.335 (inactive) in assay [5].

As to `COc1ccc(C#Cc2ccc3c(c2)[C@]2(C(=O)N3)[C@H](c3ccc(O)cc3)N3[C@H](c4ccccc4)[C@H](c4ccccc4)OC(=O)[C@H]3[C@@H]2C(=O)O)cc1`, the composite z-score in assay [1] is -0.101 (inactive); in the assay on XIP peptide (Xip251-270), 0.83. Besides, the z-score in assay [2] is -1.23; in assay [3] it was -5.22 (inactive); in assay [4], -0.368 (inactive); in assay [5], -0.664 (inactive).

As to `Cc1ccc(S[C@]2(C(=O)NCC(F)(F)F)CC(=O)N(Cc3ccccc3C(F)(F)F)[C@@H]2c2ccc(CO)cc2I)cc1`, the composite z-score was -0.485 (inactive) in assay [1] and -0.0347 with XIP peptide (Xip251-270). In addition, the z-score is -0.115 in assay [2], -2.45 (inactive) in assay [3], 0.504 (inactive) in assay [4] and 1.27 (inactive) in assay [5].

`COCCOC(=O)N1C(=O)[C@@]2(c3cc(C#CC4=CCCCC4)ccc31)[C@H](c1ccccc1OCCO)N1[C@H](c3ccccc3)[C@H](c3ccccc3)OC(=O)[C@H]1[C@@H]2C(=O)Nc1nc2ccccc2s1`: the composite z-score in assay [1] is 0.469 (inactive); in the assay on XIP peptide (Xip251-270), 0.484. For the same compound, the z-score is -1.8 in assay [2], 3.53 (inactive) in assay [3], 0.325 (inactive) in assay [4] and 0.587 (inactive) in assay [5].

Take `Cc1ccc(S[C@]2(C(=O)O)CC(=O)N(C3Cc4ccccc4C3)[C@@H]2c2ccc(CO)cc2)cc1`: the composite z-score is 1.36 (inactive) in assay [1] and -0.669 with XIP peptide (Xip251-270). For the same compound, the z-score in assay [2] is 1.58; in assay [3], -3.97 (inactive); in assay [4] it was 0.172 (inactive); in assay [5] it was 0.129 (inactive).

In the case of `CC(C)(C)OC(=O)CC[C@@]1(C(=O)NCc2ccccc2)N=C(c2ccc(OCCCO)cc2)O[C@@H]1c1ccccc1N=[N+]=[N-]`, the composite z-score in assay [1] is -0.208 (inactive); in the assay with XIP peptide (Xip251-270), 0.759. In addition, the z-score in assay [2] was -2.1; in assay [3], -1.44 (inactive); in assay [4], -0.347 (inactive); in assay [5], 0.14 (inactive).

With `COc1ccc([Si](C)(C)[C@@H]2[C@@H](CC(=O)N(CCO)Cc3ccccc3)O[C@]3(C(=O)N(Cc4cccc(N5C(=O)c6cccc7cccc5c67)c4)c4ccccc43)[C@H]2C)cc1`, the composite z-score is -0.338 (inactive) in assay [1] and 0.604 with XIP peptide (Xip251-270). Further, the z-score is -2.52 in assay [2], -0.625 (inactive) in assay [3], -0.512 (inactive) in assay [4] and 0.0885 (inactive) in assay [5].

Regarding `[N-]=[N+]=NCc1ccccc1C[C@]1(C(N)=O)N=C(c2ccc(OCCCO)cc2)O[C@H]1c1ccccc1`, the composite z-score in assay [1] was 0.594 (inactive); with XIP peptide (Xip251-270) it was 0.692. In addition, the z-score in assay [2] is -1.42; in assay [3], -6.49 (inactive); in assay [4], 0.0449 (inactive); in assay [5], 0.43 (inactive).

`COC(=O)c1c2oc(c1C(=O)OC)C(=O)N(C)Cc1cn(nn1)C[C@H](Cc1ccccc1)NC(=O)N[C@H](CO)CC2`: the composite z-score in assay [1] was 0.15 (inactive); with XIP peptide (Xip251-270) it was -0.374. The z-score in assay [2] is -0.38; in assay [3], -1.66 (inactive); in assay [4] it was 0.453 (inactive); in assay [5] it was 0.723 (inactive).

Take `[N-]=[N+]=NCc1ccccc1[C@H]1OC(c2ccc(OCCCO)cc2)=N[C@@]1(CCS(=O)(=O)c1ccccc1)C(=O)NCC(O)CO` (some centres not stated): the composite z-score in assay [1] is 1.2 (inactive); in the assay on XIP peptide (Xip251-270), 0.781. The z-score in assay [2] is -2.41; in assay [3] it was -2.82 (inactive); in assay [4] it was -0.0433 (inactive); in assay [5] it was 0.0231 (inactive).

For the compound `COC(=O)[C@@]1(Cc2ccc(OC)cc2)[C@H]2c3cc(C(=O)N4CCCC4)n(Cc4c(-c5ccccc5)noc4C)c3C[C@H]2CN1C(=O)c1ccccc1`, the composite z-score is 2.97 (inactive) in assay [1] and 0.473 with XIP peptide (Xip251-270). Further, the z-score in assay [2] is -1.3; in assay [3], -3.25 (inactive); in assay [4], -0.279 (inactive); in assay [5] it was -0.313 (inactive).

Take `COC(=O)c1ccc([C@H](NC(=O)c2ccco2)[C@]2(C)C[C@H]2C2CCCCC2)cc1`: the composite z-score was -0.235 (inactive) in assay [1] and -0.727 in the assay with XIP peptide (Xip251-270). Moreover, the z-score is -0.414 in assay [2], -2.66 (inactive) in assay [3], 0.089 (inactive) in assay [4] and -0.229 (inactive) in assay [5].

Take `C=CCC(OC(C)=O)[C@@H]1[C@@H](N(Cc2cccc3ccccc23)C(=O)Cc2ccc(F)cc2)c2cc(OCCCO)ccc2N1C(=O)c1ccc2ccccc2n1` (some centres not stated): the composite z-score in assay [1] was -0.533 (inactive); with XIP peptide (Xip251-270) it was -0.272. Also, the z-score in assay [2] is -2.13; in assay [3], -1.34 (inactive); in assay [4] it was -0.172 (inactive); in assay [5] it was -0.761 (inactive).

For `O=C1C2C=CC(C(O)c3ccc(F)cc3)N(n3cnnc3)C2C(=O)N1Cc1ccccc1` (configuration not stated), the composite z-score in assay [1] was 0.34 (inactive); in the assay with XIP peptide (Xip251-270), 0.854. In addition, the z-score in assay [2] is -1.09; in assay [3], -0.994 (inactive); in assay [4], 0.0044 (inactive); in assay [5], -1.28 (inactive).

For the compound `O=C1C2C=CC(C(O)c3ccc(Br)cc3)N(Nc3ccccc3F)C2C(=O)N1c1ccccc1` (configuration not stated), the composite z-score in assay [1] was 0.197 (inactive); with XIP peptide (Xip251-270), 0.704. The z-score in assay [2] is -0.133; in assay [3] it was -2.41 (inactive); in assay [4] it was -0.863 (inactive); in assay [5] it was -0.909 (inactive).

`C=CCNC(=O)[C@H]1[C@@H]2C(=O)O[C@@H](c3ccccc3)[C@@H](c3ccccc3)N2[C@@H](c2ccc(O)cc2)[C@]12C(=O)N(C(=O)OCCOC)c1ccccc12`: the composite z-score was 0.995 (inactive) in assay [1] and 0.742 with XIP peptide (Xip251-270). The z-score in assay [2] is -1.38; in assay [3] it was -3.73 (inactive); in assay [4], 0.175 (inactive); in assay [5] it was -0.0776 (inactive).

Consider `C=C(COC)/C(=C/C[C@H](OC(=O)c1ccncc1)c1ccccc1OCCO)c1cnc2ccccc2c1`, for which the results for the composite z-score (in assay [1]; in the assay with XIP peptide (Xip251-270)) were 0.683 (inactive) and 0.612, respectively. Further, the z-score is -2.99 in assay [2], -5.29 (inactive) in assay [3], -0.446 (inactive) in assay [4] and -0.166 (inactive) in assay [5].

Turning to `C=CCC(OC(C)=O)[C@@H]1[C@@H](N(Cc2cc3ccccc3o2)C(=O)c2ccc(-c3ccccc3)cc2)c2cc(OCCCO)ccc2N1C(=O)c1ccc2ccccc2c1` (some centres not stated), the composite z-score in assay [1] is -0.252 (inactive); in the assay on XIP peptide (Xip251-270) it was -0.273. Further, the z-score in assay [2] was -1.41; in assay [3], -0.926 (inactive); in assay [4], 0.347 (inactive); in assay [5] it was 0.433 (inactive).

For the compound `C=C(COC)/C(=C/C[C@H](OC(C)=O)c1ccc(OCCO)cc1)c1cc(C(=O)OC)ccc1OC`, the composite z-score in assay [1] was 0.192 (inactive); in the assay on XIP peptide (Xip251-270), 0.731. In addition, the z-score in assay [2] is -2.95; in assay [3] it was -4.11 (inactive); in assay [4], -0.285 (inactive); in assay [5], 0.98 (inactive).

(Values after PubChem BioAssay.)
